Values without a mark were called inactive. Records with an inconclusive call do not appear. Activity calls are given as the source filed them. Calls follow the shape of the dose curve; as a rule, active = well fitted curve in the direction sought with a large enough effect in the repeat runs; inconclusive = weak or mixed curves; inactive = no such curve, though single readings can be large; an effect the other way counts as inactive or inconclusive.

From PubChem BioAssay (Tox21) come the findings set out here.

Assay [1] is described as follows: Human pregnane X receptor (PXR) small molecule agonists, qHTS cell viability counter screen (AID 1346977). Also: nearly all actives have a fitted effect of over 50% in size. The method, boiled down:
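PXR-Luc HepG2, 2,000 cells/well, 5% charcoal-stripped FBS; 5hr settle; cpd 24hr, 37C/5% CO2; CellTiter-Fluor at 23hr, read 1hr later (fluorescence).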
Background: Quantitative high-throughput screening tests each substance at several concentrations.

Assay [2] can be described thus: Caspase-3/7 induction in HepG2 cells by small molecules, qHTS assay (AID 1346978). Also: nearly all actives have a fitted effect of over 15% in size. The method in brief:
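Caspase-3/7 induction was measured by Caspase-Glo 3/7 luminescence (30 min, room temperature) after a 17 hr compound exposure of wild-type HepG2 cells seeded at 2,000 per well and pre-incubated 5 hr.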

Assay [3] can be described thus: Caspase-3/7 induction in CHO-K1 cells by small molecules, qHTS cell viability counter screen (AID 1346979). Also: nearly all actives have a fitted effect of over 35% in size. The method, boiled down: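 Cells (CHO-K1, wild type) are plated at 1,500 per well and incubated 5hr. Test compounds in DMSO are then pinned in, followed by 16hr at 37C and 5% CO2. Viability is read by CellTiter-Fluor fluorescence after 1hr.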
Assay [4] in a line: Caspase-3/7 induction in CHO-K1 cells by small molecules, qHTS assay (AID 1346980). Also: nearly all actives have a fitted effect of over 15% in size. The method in brief:
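Luminescent Caspase-Glo 3/7 read (30min, room temperature) quantified apoptosis induction. Cells were wild-type CHO-K1, treated with compound for 17hr at 37 C and 5% CO2.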

A short description of assay [5]: Caspase-3/7 induction in HepG2 cells by small molecules, qHTS cell viability counter screen (AID 1346981). Also: series mostly up to about 92 µM; nearly all actives have a fitted effect of over 30% in size. The method in brief:
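Viability determined by CellTiter-Fluor fluorescence in HepG2 wells also used for the luminescent Caspase-Glo 3/7 read. Compounds were present for 16 hr at 37 C, 5% CO2 before reagent addition.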

In assay [6] the target is Nuclear receptor subfamily 1 group I member 2 (Homo sapiens) (UniProt O75469). As to the kind of experiment: Human pregnane X receptor (PXR) small molecule agonists, qHTS assay (AID 1346982). Also: nearly all actives have a fitted effect of over 35% in size. Also: potency is read from the fitted curve at half-maximal effect. The method, boiled down:
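Compound-induced hPXR transactivation of a CYP3A4 luciferase reporter was scored in HepG2 PXR-Luc cells over 24 hr at 37 C, 5% CO2, by luminescence.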

Assay [7] has as its target Cytochrome P450 2D6 (Homo sapiens) (UniProt P10635). As to the kind of experiment: Cytochrome P450 Family 2 Subfamily D Member 6 (CYP2D6) small molecule antagonists: luciferase reporter qHTS assay (AID 1671196). Also: nearly all actives have a fitted effect of over 50% in size. Also: potency is read from the fitted curve at half-maximal effect. As to activity change, negative = inhibition: series mostly up to about 120 µM. The method in brief:
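Each well received CYP2D6 with its proluciferin substrate and chemical, sat 10 min, then got NADPH regeneration solution for 1 h at room temperature. Luminescence in RLU served as the activity measure.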
On the technique in general: Reporter assays use an easily measured gene product as a stand-in for the process of interest.

The target in assay [8] is Cytochrome P450 2C19 (Homo sapiens) (UniProt P33261). Description: Cytochrome P450 Family 2 Subfamily C Member 19 (CYP2C19) small molecule antagonists: luciferase reporter qHTS assay (AID 1671197). Also: nearly all actives have a fitted effect of over 65% in size. Also: potency is read from the fitted curve at half-maximal effect. As to activity change, negative = inhibition: series mostly up to about 120 µM. The method, boiled down: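 P450-Glo CYP2C19 screening system; proluciferin substrate; DMSO compound stocks; 10 min RT preincubation; NADPH regeneration, 1 h at 37C; luciferin detection reagent, 20 min RT; luminescence as RLU.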
Sequence of Cytochrome P450 2C19 (Homo sapiens) (P33261 whole entry, looked up): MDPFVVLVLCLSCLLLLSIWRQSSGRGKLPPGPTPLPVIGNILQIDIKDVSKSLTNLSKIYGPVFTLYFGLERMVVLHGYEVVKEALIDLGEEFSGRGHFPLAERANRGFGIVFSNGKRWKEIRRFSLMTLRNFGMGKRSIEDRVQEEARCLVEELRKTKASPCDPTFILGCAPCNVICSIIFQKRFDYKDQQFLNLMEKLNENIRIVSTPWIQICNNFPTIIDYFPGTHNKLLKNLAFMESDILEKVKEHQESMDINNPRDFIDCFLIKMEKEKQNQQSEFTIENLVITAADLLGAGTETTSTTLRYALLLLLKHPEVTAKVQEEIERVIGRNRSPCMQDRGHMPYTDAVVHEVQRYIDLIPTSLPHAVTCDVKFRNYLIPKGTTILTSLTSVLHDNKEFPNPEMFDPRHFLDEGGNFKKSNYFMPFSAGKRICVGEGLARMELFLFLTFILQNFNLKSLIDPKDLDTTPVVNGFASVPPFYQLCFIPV

For assay [9], the target named is Cytochrome P450 1A2 (Homo sapiens) (UniProt P05177). As to the kind of experiment: Cytochrome P450 Family 1 Subfamily A Member 2 (CYP1A2) small molecule antagonists: luciferase reporter qHTS assay (AID 1671199). Also: nearly all actives have a fitted effect of over 50% in size. Also: potency is read from the fitted curve at half-maximal effect. As to activity change, negative = inhibition: series mostly up to about 120 µM. The method in brief: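 Enzymatic CYP1A2 assay, human, luminescent: 10 min compound–enzyme–substrate preincubation, 1 h NADPH-dependent turnover, 20 min detection step, room temperature throughout. Reduced light indicates lower CYP1A2 activity.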
Sequence of Cytochrome P450 1A2 (Homo sapiens) (P05177 whole entry, looked up): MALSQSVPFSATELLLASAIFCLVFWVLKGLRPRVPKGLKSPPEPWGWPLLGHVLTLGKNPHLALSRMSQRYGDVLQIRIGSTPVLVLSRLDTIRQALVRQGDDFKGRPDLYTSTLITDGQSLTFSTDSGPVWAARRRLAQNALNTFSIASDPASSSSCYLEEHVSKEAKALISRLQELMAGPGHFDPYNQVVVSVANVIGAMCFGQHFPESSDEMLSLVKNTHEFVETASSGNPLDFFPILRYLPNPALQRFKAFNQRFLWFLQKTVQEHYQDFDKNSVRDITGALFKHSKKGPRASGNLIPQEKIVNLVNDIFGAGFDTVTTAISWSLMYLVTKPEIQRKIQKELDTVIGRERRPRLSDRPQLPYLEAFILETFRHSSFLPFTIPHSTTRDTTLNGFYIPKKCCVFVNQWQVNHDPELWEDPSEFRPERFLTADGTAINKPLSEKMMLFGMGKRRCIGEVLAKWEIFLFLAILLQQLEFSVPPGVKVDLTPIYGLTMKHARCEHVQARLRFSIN

Assay [10] has as its target Voltage-gated inwardly rectifying potassium channel KCNH2 (Homo sapiens) (UniProt Q12809). As to the kind of experiment: Human Ether-a-go-go-Related Gene (hERG) channel small molecule antagonists: fluorescence cell-based qHTS assay (AID 1671200).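 Also: hERG-expressing U2OS cells given a thallium stimulus after FluxOR II dye loading; series mostly up to about 77 µM; nearly all actives have a fitted effect of over 50% in size.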 The method in brief:
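Channel function was assessed by thallium flux. Cells seeded the previous day and kept at 37 C took up FluxOR II dye over 1 h in the dark at room temperature, then sat another 10 min before stimulation.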
(The hERG channel carries a current that helps repolarise heart muscle cells.)

For assay [11], the target named is Cytochrome P450 3A4 (Homo sapiens) (UniProt P08684). Description: Cytochrome P450 Family 3 Subfamily A Member 4 (CYP3A4) small molecule antagonists: luciferase reporter qHTS assay (AID 1671201). Also: nearly all actives have a fitted effect of over 50% in size. Also: potency is read from the fitted curve at half-maximal effect. As to activity change, negative = inhibition: series mostly up to about 120 µM. The method, boiled down:
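Compounds in DMSO were pin-transferred onto CYP3A4 enzyme-substrate mix and held 10 min at room temperature. NADPH regenerating solution started the reaction for 1 h; luciferin detection reagent stopped it, and luminescence was read after 20 min.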

The target of assay [12] is Cytochrome P450 2C9 (Homo sapiens) (UniProt P11712). As to the kind of experiment: Cytochrome P450 Family 2 Subfamily C Member 9 (CYP2C9) small molecule antagonists: luciferase reporter qHTS assay (AID 1671198). Also: nearly all actives have a fitted effect of over 50% in size. Also: potency is read from the fitted curve at half-maximal effect. As to activity change, negative = inhibition: series mostly up to about 120 µM. The method, boiled down:
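Enzyme-substrate mix preincubated with compound 10 min at room temperature; reaction started with NADPH regeneration solution, 1 h 37C. Luminescent luciferin product read after 20 min detection reagent.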
% is scaled to controls: 0 for no effect and ±100 for the full control effect.

Sequence of Cytochrome P450 2D6 (Homo sapiens) (P10635 whole entry, looked up): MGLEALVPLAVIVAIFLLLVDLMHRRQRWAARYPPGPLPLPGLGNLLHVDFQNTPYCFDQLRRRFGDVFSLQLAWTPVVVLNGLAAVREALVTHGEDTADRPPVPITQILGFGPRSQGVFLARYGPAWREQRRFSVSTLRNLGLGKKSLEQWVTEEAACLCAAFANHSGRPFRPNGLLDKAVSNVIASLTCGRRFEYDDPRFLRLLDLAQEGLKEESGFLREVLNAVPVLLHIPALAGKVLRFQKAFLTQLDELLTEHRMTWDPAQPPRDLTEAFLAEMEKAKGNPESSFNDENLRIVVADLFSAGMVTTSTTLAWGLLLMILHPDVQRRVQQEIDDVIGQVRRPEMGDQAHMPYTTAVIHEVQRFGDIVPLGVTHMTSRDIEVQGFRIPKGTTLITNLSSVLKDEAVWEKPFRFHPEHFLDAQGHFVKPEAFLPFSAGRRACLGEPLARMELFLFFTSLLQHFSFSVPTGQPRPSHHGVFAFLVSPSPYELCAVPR
Sequence of Nuclear receptor subfamily 1 group I member 2 (Homo sapiens) (O75469 whole entry, looked up): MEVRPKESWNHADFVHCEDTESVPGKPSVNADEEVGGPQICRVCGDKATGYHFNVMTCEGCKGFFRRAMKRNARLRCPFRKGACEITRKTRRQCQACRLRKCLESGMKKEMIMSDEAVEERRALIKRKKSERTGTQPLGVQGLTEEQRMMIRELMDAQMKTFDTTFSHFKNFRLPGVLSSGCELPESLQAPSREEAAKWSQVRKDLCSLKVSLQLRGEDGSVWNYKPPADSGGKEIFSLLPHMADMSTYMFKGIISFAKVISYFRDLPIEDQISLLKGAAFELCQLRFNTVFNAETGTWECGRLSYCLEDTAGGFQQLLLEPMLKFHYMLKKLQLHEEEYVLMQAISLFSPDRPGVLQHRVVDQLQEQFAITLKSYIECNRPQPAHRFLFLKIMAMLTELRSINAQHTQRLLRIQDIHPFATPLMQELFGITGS
Sequence of Voltage-gated inwardly rectifying potassium channel KCNH2 (Homo sapiens) (Q12809 whole entry, looked up): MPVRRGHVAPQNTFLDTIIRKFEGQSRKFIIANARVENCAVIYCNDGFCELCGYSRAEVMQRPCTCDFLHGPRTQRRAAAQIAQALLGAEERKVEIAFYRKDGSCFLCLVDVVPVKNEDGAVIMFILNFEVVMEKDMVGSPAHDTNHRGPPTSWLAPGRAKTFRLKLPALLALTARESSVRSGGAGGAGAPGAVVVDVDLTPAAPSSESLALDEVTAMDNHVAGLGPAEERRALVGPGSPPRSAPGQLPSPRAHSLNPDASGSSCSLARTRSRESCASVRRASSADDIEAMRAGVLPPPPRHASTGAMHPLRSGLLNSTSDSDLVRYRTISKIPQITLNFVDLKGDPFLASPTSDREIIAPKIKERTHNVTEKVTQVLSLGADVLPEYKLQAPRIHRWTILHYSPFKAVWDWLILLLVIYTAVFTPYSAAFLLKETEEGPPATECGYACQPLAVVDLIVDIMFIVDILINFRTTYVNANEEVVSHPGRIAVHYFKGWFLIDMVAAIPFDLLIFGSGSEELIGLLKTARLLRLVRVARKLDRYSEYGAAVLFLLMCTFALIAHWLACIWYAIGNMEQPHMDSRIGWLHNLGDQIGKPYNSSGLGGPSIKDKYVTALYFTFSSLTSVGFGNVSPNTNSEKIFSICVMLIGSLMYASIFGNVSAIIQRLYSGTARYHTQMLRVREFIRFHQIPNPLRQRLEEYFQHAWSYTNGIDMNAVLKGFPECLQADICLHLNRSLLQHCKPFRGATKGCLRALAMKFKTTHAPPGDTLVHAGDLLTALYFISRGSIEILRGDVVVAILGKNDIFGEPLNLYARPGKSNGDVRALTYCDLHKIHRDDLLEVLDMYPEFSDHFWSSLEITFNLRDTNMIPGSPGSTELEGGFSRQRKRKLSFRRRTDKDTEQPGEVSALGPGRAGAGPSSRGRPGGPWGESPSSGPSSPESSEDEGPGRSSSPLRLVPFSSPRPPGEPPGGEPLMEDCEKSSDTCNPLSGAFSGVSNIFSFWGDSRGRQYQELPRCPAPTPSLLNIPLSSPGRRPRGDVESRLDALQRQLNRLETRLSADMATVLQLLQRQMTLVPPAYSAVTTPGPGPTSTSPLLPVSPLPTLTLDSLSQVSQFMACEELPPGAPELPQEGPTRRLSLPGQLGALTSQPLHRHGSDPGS
Sequence of Cytochrome P450 2C9 (Homo sapiens) (P11712 whole entry, looked up): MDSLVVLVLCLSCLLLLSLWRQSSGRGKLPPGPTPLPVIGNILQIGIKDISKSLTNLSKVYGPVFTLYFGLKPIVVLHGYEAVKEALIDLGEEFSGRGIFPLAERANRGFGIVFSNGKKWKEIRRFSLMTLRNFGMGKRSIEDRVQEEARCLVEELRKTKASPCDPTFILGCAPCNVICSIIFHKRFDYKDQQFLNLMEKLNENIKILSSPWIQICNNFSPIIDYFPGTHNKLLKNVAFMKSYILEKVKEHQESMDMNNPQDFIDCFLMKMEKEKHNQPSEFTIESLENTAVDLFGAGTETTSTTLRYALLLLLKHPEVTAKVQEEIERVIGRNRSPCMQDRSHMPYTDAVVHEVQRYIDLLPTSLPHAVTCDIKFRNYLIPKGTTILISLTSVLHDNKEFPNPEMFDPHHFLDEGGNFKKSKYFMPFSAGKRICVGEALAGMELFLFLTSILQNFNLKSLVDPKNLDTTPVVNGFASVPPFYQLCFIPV
Sequence of Cytochrome P450 3A4 (Homo sapiens) (P08684 whole entry, looked up): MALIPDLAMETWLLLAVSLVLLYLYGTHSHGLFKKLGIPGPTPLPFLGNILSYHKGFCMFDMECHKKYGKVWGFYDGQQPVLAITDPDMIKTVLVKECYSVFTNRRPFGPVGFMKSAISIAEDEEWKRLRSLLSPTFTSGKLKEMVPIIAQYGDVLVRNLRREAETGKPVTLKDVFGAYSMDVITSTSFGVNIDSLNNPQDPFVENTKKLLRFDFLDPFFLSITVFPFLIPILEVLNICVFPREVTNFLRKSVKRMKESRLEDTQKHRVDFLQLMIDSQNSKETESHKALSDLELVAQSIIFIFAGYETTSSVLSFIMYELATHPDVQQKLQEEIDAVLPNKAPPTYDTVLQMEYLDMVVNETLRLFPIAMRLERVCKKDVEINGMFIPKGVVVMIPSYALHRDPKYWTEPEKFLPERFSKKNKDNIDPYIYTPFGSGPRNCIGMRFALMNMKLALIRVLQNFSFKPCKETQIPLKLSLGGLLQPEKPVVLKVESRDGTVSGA

For the compound `NC(=O)c1ccccc1C(N)=O`, the Potency entry in [1], in assay [2], in assay [3], in [4], in assay [5] and in [6] was “inactive” throughout. For the same compound, the Potency result in [10] was “inactive”. The Potency in assay [7] is 40.1 µM (active); in assay [8], 40.1 µM (active); in [9], 28.4 µM (active).
For `CCc1cnc(C(=O)O)c(C(=O)O)c1`, the Potency entry in assay [1], in [2], in assay [3], in assay [4], in assay [5] and in assay [6] was “inactive” throughout. Moreover, the Potency result in assay [7], in [8], in assay [9], in [10] and in [11] was “inactive” each time.
On to `CCOC(=O)CC(O)(CC(=O)OCC)C(=O)OCC`, for which the Potency entry in assay [1], in [2], in assay [3], in [4], in assay [5] and in assay [6] was “inactive” in each case. For the same compound, the Potency result in [7], in assay [10] and in [11] was “inactive” each time. Also, the Potency in assay [8] was 35.6 µM (active); in [12] it was 8.94 µM (active).
For the compound `CCCCCCCCCCCC(=O)OCC`, the Potency result in assay [1], in assay [2], in [3], in assay [4], in [5] and in [6] was “inactive” each time. Besides, the Potency entry in assay [7], in [8], in assay [9], in assay [10] and in assay [11] was “inactive” in each case.
`O=C(O)COCC(=O)O`: the Potency result in assay [1], in assay [2], in assay [3], in [4], in assay [5] and in assay [6] was “inactive” in each case. In addition, the Potency entry in [7], in assay [8], in assay [9] and in [11] was “inactive” each time.
`CCOc1ccccc1O`: the Potency entry in assay [1], in [2], in [3], in [4], in [5] and in assay [6] was “inactive” each time. For the same compound, the Potency result in assay [7], in assay [8], in assay [9], in assay [10] and in assay [11] was “inactive” throughout.
As for `CCC(=O)O[C@@H]1C[C@H]2CC[C@]1(C)C2(C)C`, the Potency result in [1], in [2], in assay [3], in [4], in [5] and in assay [6] was “inactive” throughout. Besides, the Potency entry in assay [7], in assay [8], in [12] and in [11] was “inactive” each time.
On to `C=CC(C)CCC=C(C)C` (stereo unspecified), for which the Potency entry in [1], in [2], in assay [3], in [4], in assay [5] and in [6] was “inactive” each time. Further, the Potency entry in assay [7], in assay [8], in assay [10] and in [11] was “inactive” throughout.
Turning to `CCOc1ccc2c(c1)C(C)CC(C)(C)N2` (stereo unspecified), the Potency entry in [1], in [2], in assay [3], in [4], in [5] and in assay [10] was “inactive” each time. The Potency in [6] was 34.4 µM (active); in [7] it was 11.2 µM (active); in [8] it was 1.26 µM (active); in assay [11], 7.96 µM (active).
`CCCCCCC/C=C/C=O`: the Potency result in assay [1], in assay [2], in assay [3], in [4], in [5] and in assay [6] was “inactive” in each case. Also, the Potency result in assay [11] was “inactive”. The Potency in assay [7] is 39.9 µM (active); in assay [8], 79.6 µM (active).
As to `CCC(=O)O[C@]1(C(=O)COC)[C@@H](C)C[C@H]2[C@@H]3CCC4=CC(=O)C=C[C@]4(C)C3(F)[C@@H](O)C[C@@]21C` (stereo partly specified), the Potency result in assay [1], in assay [2], in [3], in assay [4], in assay [5] and in assay [8] was “inactive” in each case. Also, the Potency result in assay [10] was “inactive”. The results for the Potency in assay [6] and in assay [7] were 16.8 µM (active) and 15.5 µM (active), respectively.
As for `CC(C)(C)N`, the Potency entry in assay [1], in assay [2], in assay [3], in assay [4], in assay [5] and in assay [6] was “inactive” throughout. For the same compound, the Potency result in assay [7], in assay [8], in assay [9], in [10] and in [11] was “inactive” in each case.
In the case of `CCCCCCCCS`, the Potency result in assay [1], in assay [2], in assay [3], in assay [4], in assay [5] and in assay [6] was “inactive” each time. Moreover, the Potency result in assay [7], in assay [8], in assay [12], in [10] and in assay [11] was “inactive” throughout.
Take `O=C(O)c1ccccc1-n1cc(C(=O)O)c(=O)c2cc(Nc3c(F)cc(F)cc3Cl)c(Cl)cc21`: the Potency entry in assay [1], in [2], in assay [3], in [4], in assay [5] and in assay [6] was “inactive” each time. The Potency result in [7], in [8], in [9], in assay [10] and in [11] was “inactive” in each case.
`CS(C)=O`: the Potency result in [1], in [2], in assay [3], in [4], in [5] and in assay [6] was “inactive” throughout. The Potency entry in [7], in assay [8], in assay [10] and in assay [11] was “inactive” in each case.
Take `O=C(C1CCCCC1)N1CC(=O)N2CCCc3ccccc3C2C1` (stereo unspecified): the Potency entry in assay [1], in assay [2], in [3], in assay [4], in [5] and in [9] was “inactive” throughout. The Potency result in [10] is “inactive”. In addition, the results for the Potency in assay [6], in assay [8] and in [12] were 7.5 µM (active), 4.9 µM (active) and 13.8 µM (active), respectively.
As for `C=CC(=O)NC(C)(C)C`, the Potency result in assay [1], in assay [2], in assay [3], in [4], in assay [5] and in [6] was “inactive” in each case. Moreover, the Potency result in [7], in assay [12], in [10] and in [11] was “inactive” each time.
In the case of `COC(=O)C(C)(C)C`, the Potency result in [1], in assay [2], in [3], in assay [4], in assay [5] and in assay [6] was “inactive” each time. For the same compound, the Potency result in assay [10] and in assay [11] was “inactive” throughout. Besides, the Potency in [8] was 32.2 µM (active).
Regarding `Nc1ccc(-c2ccc(F)cc2)cc1`, the Potency entry in assay [1], in assay [2], in assay [3], in [4], in assay [5] and in [10] was “inactive” throughout. The Potency in assay [6] was 30.6 µM (active); in [8], 8.94 µM (active); in assay [12], 14.2 µM (active); in [9], 0.502 µM (active); in assay [11], 11.2 µM (active).
On to `C[C@H](CN1CCCC1)C(=O)c1ccc(C(F)(F)F)cc1`, for which the Potency entry in [1], in assay [2], in assay [3], in [4], in [5] and in [12] was “inactive” in each case. Besides, the Potency result in [10] and in [11] was “inactive” each time. Further, the Potency in [6] was 26.6 µM (active); in assay [7] it was 1.55 µM (active).
For the compound `COC=O`, the activity change, negative = cytotoxicity is 3.92% [at 8.39 µM] in [1], 2.52% [at 8.39 µM] in assay [3] and 7.73% [at 8.39 µM] in assay [5]. For the same compound, the caspase activation in assay [2] was -1.76% [at 8.39 µM]. Also, in assay [4], the caspase-3/7 activation is -0.739% [at 8.39 µM]. Also, in assay [6], the activation was -0.203% [at 8.39 µM]. Also, the activity change, negative = inhibition in assay [8] was 14.6% [at 10.5 µM]; in assay [12], -23.5% [at 10.5 µM]; in assay [9] it was -7.2% [at 10.5 µM]; in [10], -1.77% [at 6.97 µM]; in assay [11], 11.4% [at 10.5 µM].
As for `CCC(C)C1N=C(C)C(C)S1` (stereo unspecified), the Potency entry in [1], in assay [2], in assay [3], in assay [4], in assay [5] and in [10] was “inactive” throughout. Besides, the Potency in assay [6] is 34.4 µM (active); in assay [8], 39.9 µM (active); in assay [12], 39.9 µM (active); in assay [11] it was 25.2 µM (active).
